Data on five compounds can be found in PubChem BioAssay.

A short description of experiment [1]: E. coli DRC41 culture turbidity changes, primary screen, E. coli filamentation inducer project, strain DRC41, OD650, 48 h (AID 1152).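 Note: E. coli MC1000 strain DRC41 lacking acrAB efflux pump and sulA.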 Particulars: E. coli DRC41 (acrAB sulA), higher = more signal, called active from +8 up or from −8 down.
The nature of experiment [2]: small-molecule binders of probe aLefty1, primary screen, biochemical, small-molecule microarray, 635/667 nm fluorescence (AID 1153).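 Note: score merges spot fluorescence with signal-to-noise ratio from the scanned slide images.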 Particulars: higher = more signal.
The nature of experiment [3]: PSAC antagonists in infected red cells, primary screen, cell-based, P. falciparum Indochina, OD700, 1 h (AID 1154). Particulars: P. falciparum Indochina infected RBC osmotic lysis, higher = more signal, called active from +8 up or from −8 down.
Experiment [4] can be described thus: PSAC antagonists in infected red cells, primary screen, cell-based, P. falciparum Indochina, OD700, 2 h (AID 1155).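 Note: lysis reports solute entry through the parasite surface anion channel PSAC; channel blockers reduce lysis of infected cells.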 Particulars: P. falciparum Indochina infected erythrocytes, osmotic lysis OD700; higher = more signal, called active from +8 up or from −8 down.
Experiment [5] can be described thus: osmotic lysis modulators in infected erythrocytes, primary screen, PSAC antagonist project, cell-based, P. falciparum Indochina, OD700, 3 h (AID 1156). The conditions noted are these: higher = more signal, called active from +8 up or from −8 down.
Experiment [6] can be described thus: PSAC antagonists in infected red cells, primary screen, cell-based, P. falciparum Indochina, OD700, 18 h (AID 1157). Particulars: P. falciparum Indochina infected erythrocytes, osmotic lysis OD700, 18 h; higher = more signal, called active from +8 up or from −8 down.
Experiment [7] is described as follows: modulators of S6 phosphorylation in cells, primary screen, cell-based, A549, cytoblot, luminescence, serum-stimulated (AID 1158).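 Note: serum-stimulated A549 lung adenocarcinoma cells; signal is phosphorylated S6 detected by cytoblot immunostaining with HRP secondary.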 The conditions noted are these: A549 phospho-S6 cytoblot, 5 h, higher = more signal.
Experiment [8] addresses NADPH oxidase 2 (Homo sapiens) (UniProt P04839). As to the kind of experiment: NOX2-dependent H2O2 signal modulators, primary screen, NOX inhibitor project, cell-based, HEK293-NOX2, PMA-stimulated, Amplex Red fluorescence (AID 1159). Note: test concentration not given here. Particulars: 45 min, higher = more signal, called active from +8 up or from −8 down.
Experiment [9] addresses NADPH oxidase 4 (Homo sapiens) (UniProt Q9NPH5). Put plainly: NOX4-dependent H2O2 signal modulators, primary screen, NOX inhibitor project, cell-based, HEK293-NOX4, tetracycline-induced, Amplex Red fluorescence (AID 1160). Particulars: 45 min, higher = more signal, called active from +8 up or from −8 down.
In experiment [10] the target is NADPH oxidase 5 (Homo sapiens) (UniProt Q96PH1). As to the kind of experiment: NOX5-dependent H2O2 signal modulators, primary screen, NOX inhibitor project, cell-based, HEK293-NOX5, Amplex Red fluorescence (AID 1161). Particulars: HEK293-NOX5, ionomycin, 45 min, higher = more signal.
The nature of experiment [11]: A549 cell viability effects, profiling panel, calcein-AM fluorescence, 48 h, basal (AID 1162). Note: test concentration not given here. Particulars: higher = more signal.
The nature of experiment [12]: adipocyte viability effects, profiling panel, cell-based, 3T3-L1 adipocytes, calcein-AM fluorescence, 48 h, basal (AID 1163). Note: test concentration not given here. Particulars: 3T3-L1 adipocytes viability, higher = more signal.
Experiment [13] is described as follows: HepG2 cell viability effects, profiling panel, calcein-AM fluorescence, 48 h, basal (AID 1164). Note: test concentration not given here. The conditions noted are these: higher = more signal.
Experiment [14] in a line: MM1S cell viability effects, profiling panel, calcein-AM fluorescence, 48 h, basal (AID 1165).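 Note: viability of MM1S multiple myeloma cells under basal unstimulated conditions; test concentration not given here.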 The conditions noted are these: higher = more signal.
Experiment [15] in a line: basal RPMI8226 viability, no added stimulus, profiling panel, cell-based, calcein-AM fluorescence, 48 h, PK04 Diversity Set (AID 1166).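 Note: cells grown under basal conditions without added stimulus; test concentration not given here.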 The conditions noted are these: RPMI8226 myeloma viability, higher = more signal.
Experiment [16] is described as follows: basal HepG2 mitochondrial membrane potential changes, profiling panel, cell-based, JC-1 fluorescence, 24 h, 100 nL compound (AID 1167). Note: test concentration not given here. Particulars: higher = more signal.
Experiment [17] in a line: basal 3T3-L1 adipocyte mitochondrial potential changes, profiling panel, cell-based, JC-1 fluorescence, 3T3-L1 adipocytes, 24 h, 100 nL compound (AID 1168). Note: test concentration not given here. Particulars: JC-1 mitochondrial fluorescence, higher = more signal, called active from +8 up or from −8 down.
Experiment [18] can be described thus: basal RPMI8226 mitochondrial membrane potential changes, profiling panel, cell-based, JC-1 fluorescence, 24 h, 100 nL compound (AID 1169). Note: test concentration not given here. The conditions noted are these: RPMI8226 myeloma, JC-1 mitochondrial potential fluorescence, higher = more signal.
The nature of experiment [19]: basal MM1S mitochondrial membrane potential changes, profiling panel, cell-based, JC-1 fluorescence, 24 h, 100 nL compound (AID 1170). Note: test concentration not given here. The conditions noted are these: higher = more signal.
The nature of experiment [20]: A549 lung cancer cell viability effects, profiling panel, resazurin fluorescence, 24 h, PK04 Diversity Set (AID 1171). Note: test concentration not given here. Particulars: higher = more signal, called active from +8 up or from −8 down. Background: The colour change of resazurin is a common sign of viable cells or microbes.

The structures appear in SMILES notation. Calls of active or inactive are those of the source.

Sequence of NADPH oxidase 5 (Homo sapiens) (Q96PH1 whole entry, looked up): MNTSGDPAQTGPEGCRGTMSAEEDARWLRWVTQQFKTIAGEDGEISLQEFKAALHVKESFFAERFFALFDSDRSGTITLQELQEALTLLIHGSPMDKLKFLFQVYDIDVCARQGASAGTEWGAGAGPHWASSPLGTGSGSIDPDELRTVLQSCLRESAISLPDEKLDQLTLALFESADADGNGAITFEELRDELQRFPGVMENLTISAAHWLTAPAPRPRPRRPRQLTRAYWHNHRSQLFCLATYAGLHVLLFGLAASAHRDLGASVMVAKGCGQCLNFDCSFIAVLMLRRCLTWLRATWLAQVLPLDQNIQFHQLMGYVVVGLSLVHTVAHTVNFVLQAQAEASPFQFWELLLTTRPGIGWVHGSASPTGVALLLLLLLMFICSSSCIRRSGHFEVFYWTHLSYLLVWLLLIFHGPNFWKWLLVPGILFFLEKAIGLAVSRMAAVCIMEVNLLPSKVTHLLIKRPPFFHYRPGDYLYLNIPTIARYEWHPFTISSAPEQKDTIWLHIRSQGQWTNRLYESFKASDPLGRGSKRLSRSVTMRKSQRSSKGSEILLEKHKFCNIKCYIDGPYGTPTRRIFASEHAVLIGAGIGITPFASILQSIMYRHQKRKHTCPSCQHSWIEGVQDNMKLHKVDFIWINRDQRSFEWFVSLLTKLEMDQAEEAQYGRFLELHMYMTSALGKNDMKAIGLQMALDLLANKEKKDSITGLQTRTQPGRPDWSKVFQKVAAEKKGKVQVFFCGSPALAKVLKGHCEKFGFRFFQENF
Sequence of NADPH oxidase 4 (Homo sapiens) (Q9NPH5 whole entry, looked up): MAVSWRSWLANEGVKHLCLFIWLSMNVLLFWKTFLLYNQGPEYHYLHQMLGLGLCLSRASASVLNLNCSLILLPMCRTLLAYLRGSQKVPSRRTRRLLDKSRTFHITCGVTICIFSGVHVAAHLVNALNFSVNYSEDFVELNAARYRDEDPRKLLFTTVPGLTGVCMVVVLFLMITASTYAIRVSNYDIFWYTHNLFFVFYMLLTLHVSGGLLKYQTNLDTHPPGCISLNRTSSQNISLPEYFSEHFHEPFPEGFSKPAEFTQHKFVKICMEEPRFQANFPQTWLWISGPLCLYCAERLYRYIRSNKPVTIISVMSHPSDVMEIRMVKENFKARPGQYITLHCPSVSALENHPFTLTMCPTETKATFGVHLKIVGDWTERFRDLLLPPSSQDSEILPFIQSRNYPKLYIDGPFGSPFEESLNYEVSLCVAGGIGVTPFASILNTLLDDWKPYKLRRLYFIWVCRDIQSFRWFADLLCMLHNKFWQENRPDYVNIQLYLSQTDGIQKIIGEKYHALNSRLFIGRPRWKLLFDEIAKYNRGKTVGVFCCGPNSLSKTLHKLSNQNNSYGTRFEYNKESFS
Sequence of NADPH oxidase 2 (Homo sapiens) (P04839 whole entry, looked up): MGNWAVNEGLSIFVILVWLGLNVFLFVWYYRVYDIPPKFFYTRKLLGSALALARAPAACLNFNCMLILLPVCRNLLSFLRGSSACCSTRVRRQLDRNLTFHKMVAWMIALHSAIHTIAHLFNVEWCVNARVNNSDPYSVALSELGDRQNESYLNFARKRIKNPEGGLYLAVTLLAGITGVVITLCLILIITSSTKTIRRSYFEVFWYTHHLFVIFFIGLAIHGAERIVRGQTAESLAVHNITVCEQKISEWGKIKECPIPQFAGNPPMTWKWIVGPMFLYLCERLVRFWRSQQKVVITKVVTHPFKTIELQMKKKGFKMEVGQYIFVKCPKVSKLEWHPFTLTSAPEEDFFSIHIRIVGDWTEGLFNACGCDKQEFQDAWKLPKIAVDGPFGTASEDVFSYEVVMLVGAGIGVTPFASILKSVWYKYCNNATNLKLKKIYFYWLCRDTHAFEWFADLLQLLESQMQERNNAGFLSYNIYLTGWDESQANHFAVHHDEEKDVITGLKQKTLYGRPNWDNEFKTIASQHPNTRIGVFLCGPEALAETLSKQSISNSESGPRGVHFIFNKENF

In the case of `O=C1N(Cc2ccccc2)c2ccccc2[C@H]2OC(c3ccc(OCCCO)cc3)=N[C@@]12CCS(=O)(=O)c1ccccc1`, the z-score in experiment [1] was -0.751 (inactive); in experiment [3], 25.3 (active); in [4] it was 11.8 (active); in [5], 2.9 (inactive); in experiment [6], 1.85 (inactive); in experiment [7] it was -0.0791. Moreover, the z-score in experiment [8] was -0.596 (inactive); in experiment [9] it was -0.793 (inactive); in [10], -1.21; in experiment [11] it was -0.737; in experiment [12] it was 0.899; in [13] it was -0.117. For the same compound, the z-score in experiment [14] was -0.641; in experiment [15], -1.43; in experiment [16], 0.291; in experiment [17] it was 0.605 (inactive); in experiment [18], -0.497; in experiment [19] it was -0.0454. Also, the z-score in experiment [20] was -0.725 (inactive). In [2], this compound returned a composite z-score of 0.396.

For the compound `O=c1c2ccc(Br)cc2nc(-c2ccccc2)n1Cc1cccc(O)c1`, the z-score in experiment [1] is 0.421 (inactive); in [3], 15.7 (active); in [4], 3.45 (inactive); in experiment [5], 0.386 (inactive); in experiment [6] it was 1.73 (inactive); in experiment [7] it was -0.404. The z-score in experiment [8] is -1.84 (inactive); in experiment [9], -1.05 (inactive); in experiment [10], -1.99; in [11], -0.277; in experiment [12], 1.02; in experiment [13], 0.196. For the same compound, the z-score in experiment [14] is -0.115; in [15], 0.195; in [16], -0.0225; in [17], -0.525 (inactive); in [18] it was 0.385; in experiment [19], -0.258. For the same compound, the z-score in experiment [20] was 0.0972 (inactive). This compound also showed a composite z-score in experiment [2] of 0.748.

For `COC(=O)[C@@]1(Cc2ccc(OC)cc2)[C@H]2c3cc(C(=O)N(C)C)n(Cc4cc(C)n(C)n4)c3C[C@H]2CN1C(=O)c1ccccc1`, the z-score in experiment [1] is -1.82 (inactive); in [3] it was 2.11 (inactive); in experiment [4], 0.498 (inactive); in experiment [5], 1.45 (inactive); in [6] it was 0.544 (inactive); in experiment [7], 0.355. The z-score in experiment [8] was 0.27 (inactive); in experiment [9], -1.52 (inactive); in experiment [10], -3.56; in experiment [11], -0.892; in experiment [12], 0.336; in experiment [13], -0.384. Also, the z-score in [14] was -0.407; in [15], -1.77; in experiment [16], 1.57; in experiment [17] it was -0.938 (inactive); in experiment [18] it was 0.534; in experiment [19], -0.228. Besides, the z-score in experiment [20] is -1.9 (inactive). The composite z-score in experiment [2] amounted to 0.396.

`COC(=O)C(CC#Cc1ccc2c(c1)[C@]1(C(=O)N2)[C@H](c2ccc(O)cc2)N2[C@H](c3ccccc3)[C@H](c3ccccc3)OC(=O)[C@H]2[C@@H]1C(=O)O)C(=O)OC`: the z-score in [1] was -1.42 (inactive); in [3], 0.489 (inactive); in [4], -0.18 (inactive); in [5], -0.258 (inactive); in [6] it was -0.367 (inactive); in experiment [7], -0.351. For the same compound, the z-score in [8] was 1.42 (inactive); in [9] it was 0.0467 (inactive); in experiment [10], 1.29; in [11], 0.391; in experiment [12], -0.987; in [13], 0.0171. The z-score in experiment [14] is 0.226; in experiment [15], -0.892; in [16] it was -0.141; in [17], -0.687 (inactive); in [18], 0.491; in [19], 0.412. For the same compound, the z-score in experiment [20] is -0.279 (inactive). The composite z-score in [2] stood at 0.0315.

As for `COC(=O)[C@]1(Cc2ccccc2CN=[N+]=[N-])N=C(c2ccc(OCCCO)cc2)O[C@@H]1c1ccccc1CN=[N+]=[N-]`, the z-score in experiment [1] was 1.23 (inactive); in experiment [3] it was 30.8 (active); in experiment [4], 24.1 (active); in experiment [5] it was 1.88 (inactive); in experiment [6] it was 5.85 (inactive); in experiment [7], 0.196. For the same compound, the z-score was -2.35 (inactive) in experiment [8]; -0.0356 (inactive) in experiment [9]; -1.79 in experiment [10]; -3.46 in experiment [11]; 0.766 in experiment [12]; -4.79 in experiment [13]. The z-score in [14] was -3.67; in [15], -4.08; in experiment [16], 0.344; in experiment [17], 0.24 (inactive); in [18], -1.07; in experiment [19] it was -2.47. The z-score in experiment [20] is -3.05 (inactive). Also, the composite z-score in experiment [2] came to 0.0962.
